# Reference: the supplement of paper PMC10849652
# About 8,800 targets were measured; listed, in parts, are those with a hit and a random draw of the rest. About 0.5% of all pairs of compound and target were hits. Unmarked numbers belong to inactive results.
# Key:
# Experiment in all cases: log2 fold change, soluble protein after heating vs DMSO (PISA); higher = thermal stabilisation; K562 lysate, 10 uM; active = over 0.2 and 3.5 SD of the protein, either way, in both replicates (recomputed)
# [1] = compound: CN1CC[C@H](c2c(O)cc(O)c3c(=O)cc(-c4ccccc4Cl)oc23)[C@H](O)C1 [alvocidib]
# Method in brief: (§1)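 Quantification was by TMTpro 16plex LC-MS/MS with equalised channel sums, applied to the supernatant after 21,000xg for 90 min. Samples were crude K562 extract at 1 mg/mL protein in PBS pH 7.4 with 1 mM MgCl2, treated with 10 μM compound for 30 min, heated for 3 min across 48°C-58°C, pooled and brought to 0.5% NP-40 at 4°C. Values are log-two fold changes in thermal stability relative to solvent controls, from duplicates.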
# [2] = compound: CN1CCc2c(c3ccccc3n2Cc2ccc(C(=O)NO)cc2)C1 [Tubastatin A]
# Method in brief: as §1
# [3] = compound: CNC(=O)C1=CC=CC=C1NC2=NC(=NC=C2Cl)NC3=C(C=C(C=C3)N4CCOCC4)OC
# Method in brief: as §1
# [4] = compound: CNC(=O)c1ccc(Nc2ncc(C(F)(F)F)c(NCc3nccnc3N(C)S(C)(=O)=O)n2)cc1 [defactinib]
# Method in brief: as §1
# [5] = compound: CNc1nc(-c2ccc3c(N)n[nH]c3c2)cc(N2C[C@@H](C(=O)NC3CCCCC3)CC[C@H]2C)n1
# Method in brief: as §1
# [6] = compound: COC(=O)N[C@@H](C)CNc1nccc(-c2cn(C(C)C)nc2-c2cc(Cl)cc(NS(C)(=O)=O)c2F)n1 [encorafenib]
# Method in brief: as §1
# [7] = compound: COC(=O)[C@H](CCSC)NC(=O)C1=C(C=C(C=C1)NC[C@H](CS)N)C2=CC=CC=C2
# Method in brief: as §1
# [8] = compound: COc1cc(Nc2ncc3c(n2)-c2ccc(Cl)cc2C(c2c(F)cccc2OC)=NC3)ccc1C(=O)O [alisertib]
# Method in brief: as §1
# [9] = compound: COc1cc2nc(-c3cc(F)ccc3O)nc(N[C@@H]3CNC[C@H]3C(C)(C)O)c2cc1OC
# Method in brief: as §1
# [10] = compound: COc1cc2ncnc(Nc3ccc(F)c(Cl)c3)c2cc1OCCCN1CCOCC1 [gefitinib]
# Method in brief: as §1
# [11] = compound: CS(=O)(=O)CCNCc1ccc(-c2ccc3ncnc(Nc4ccc(OCc5cccc(F)c5)c(Cl)c4)c3c2)o1 [lapatinib]
# Method in brief: as §1
# [12] = compound: CS(=O)(=O)N1CCN(Cc2cc3nc(-c4cccc5[nH]ncc45)nc(N4CCOCC4)c3s2)CC1 [pictilisib]
# Method in brief: as §1
# [13] = compound: C[C@@H](Oc1cc(-c2cnn(C3CCNCC3)c2)cnc1N)c1c(Cl)ccc(F)c1Cl [crizotinib]
# Method in brief: as §1
# [14] = compound: C[C@H](C1=CC=C(C=C1)C(=O)NC2=C3C=CNC3=NC=C2)N
# Method in brief: as §1
# [15] = compound: C[C@H](Nc1ncnc2nc[nH]c12)c1cc2cccc(Cl)c2c(=O)n1-c1ccccc1 [duvelisib]
# Method in brief: as §1
# [16] = compound: Cc1cc(Nc2cc(CN3CCOCC3)c3nc(C)c(Cc4ccc(Cl)cc4F)n3n2)n[nH]1 [gandotinib]
# Method in brief: as §1
# [17] = compound: Cc1cc(Nc2cc(N3CCN(C)CC3)nc(Sc3ccc(NC(=O)C4CC4)cc3)n2)n[nH]1 [tozasertib]
# Method in brief: as §1
# [18] = compound: Cc1ccc(-n2nc(C(C)(C)C)cc2NC(=O)Nc2ccc(OCCN3CCOCC3)c3ccccc23)cc1 [doramapimod]
# Method in brief: as §1
# [19] = compound: Cc1ccc(NC(=O)c2ccc(CN3CC[C@H](N(C)C)C3)c(C(F)(F)F)c2)cc1Nc1nccc(-c2cncnc2)n1 [bafetinib]
# Method in brief: as §1
# [20] = compound: Cc1cccc(CC(=O)N2CCc3c2ccc(-c2cn(C)c4ncnc(N)c24)c3F)n1
# Method in brief: as §1
# UniProt Q92759, sequence (Q92759 whole entry, looked up): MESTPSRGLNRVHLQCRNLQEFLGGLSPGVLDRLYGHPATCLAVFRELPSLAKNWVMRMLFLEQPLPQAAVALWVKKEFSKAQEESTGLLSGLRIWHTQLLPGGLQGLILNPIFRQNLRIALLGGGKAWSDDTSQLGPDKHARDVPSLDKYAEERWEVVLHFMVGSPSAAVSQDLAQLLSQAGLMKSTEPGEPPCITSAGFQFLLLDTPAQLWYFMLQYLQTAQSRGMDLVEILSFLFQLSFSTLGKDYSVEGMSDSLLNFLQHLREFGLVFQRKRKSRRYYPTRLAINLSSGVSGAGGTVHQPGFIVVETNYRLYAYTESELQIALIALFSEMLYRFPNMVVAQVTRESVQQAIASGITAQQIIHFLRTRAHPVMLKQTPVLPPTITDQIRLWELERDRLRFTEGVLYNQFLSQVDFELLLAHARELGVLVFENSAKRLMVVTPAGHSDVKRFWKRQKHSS
# UniProt Q03013, sequence (Q03013 whole entry, looked up): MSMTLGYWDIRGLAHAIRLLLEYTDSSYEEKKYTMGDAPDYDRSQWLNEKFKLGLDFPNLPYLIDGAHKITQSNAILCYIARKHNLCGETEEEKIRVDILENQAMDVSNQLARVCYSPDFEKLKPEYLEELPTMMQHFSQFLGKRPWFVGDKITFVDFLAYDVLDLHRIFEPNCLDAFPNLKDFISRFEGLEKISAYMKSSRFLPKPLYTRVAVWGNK
# UniProt P26583, sequence (P26583 whole entry, looked up): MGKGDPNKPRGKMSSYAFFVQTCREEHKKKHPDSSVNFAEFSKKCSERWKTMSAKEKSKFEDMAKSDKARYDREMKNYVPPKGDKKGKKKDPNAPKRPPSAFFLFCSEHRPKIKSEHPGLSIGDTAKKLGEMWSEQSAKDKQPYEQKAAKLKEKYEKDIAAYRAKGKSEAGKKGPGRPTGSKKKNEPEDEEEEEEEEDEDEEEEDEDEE
# UniProt Q8IU81, sequence (Q8IU81 whole entry, looked up): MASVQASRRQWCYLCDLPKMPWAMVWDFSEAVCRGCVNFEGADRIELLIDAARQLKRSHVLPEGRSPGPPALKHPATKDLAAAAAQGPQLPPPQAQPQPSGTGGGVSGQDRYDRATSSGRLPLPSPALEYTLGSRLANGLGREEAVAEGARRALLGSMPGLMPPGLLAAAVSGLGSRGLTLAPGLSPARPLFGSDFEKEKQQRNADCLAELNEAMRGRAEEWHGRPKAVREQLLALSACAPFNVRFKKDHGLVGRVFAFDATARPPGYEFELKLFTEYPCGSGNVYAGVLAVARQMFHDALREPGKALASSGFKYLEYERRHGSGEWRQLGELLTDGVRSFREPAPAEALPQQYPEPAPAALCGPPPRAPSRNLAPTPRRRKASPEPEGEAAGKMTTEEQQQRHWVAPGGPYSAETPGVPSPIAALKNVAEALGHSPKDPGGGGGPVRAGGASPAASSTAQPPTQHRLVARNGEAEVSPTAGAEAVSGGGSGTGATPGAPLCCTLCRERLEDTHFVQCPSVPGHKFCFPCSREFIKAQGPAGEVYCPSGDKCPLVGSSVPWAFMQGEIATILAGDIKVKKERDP
# UniProt Q92769, sequence (Q92769 whole entry, looked up): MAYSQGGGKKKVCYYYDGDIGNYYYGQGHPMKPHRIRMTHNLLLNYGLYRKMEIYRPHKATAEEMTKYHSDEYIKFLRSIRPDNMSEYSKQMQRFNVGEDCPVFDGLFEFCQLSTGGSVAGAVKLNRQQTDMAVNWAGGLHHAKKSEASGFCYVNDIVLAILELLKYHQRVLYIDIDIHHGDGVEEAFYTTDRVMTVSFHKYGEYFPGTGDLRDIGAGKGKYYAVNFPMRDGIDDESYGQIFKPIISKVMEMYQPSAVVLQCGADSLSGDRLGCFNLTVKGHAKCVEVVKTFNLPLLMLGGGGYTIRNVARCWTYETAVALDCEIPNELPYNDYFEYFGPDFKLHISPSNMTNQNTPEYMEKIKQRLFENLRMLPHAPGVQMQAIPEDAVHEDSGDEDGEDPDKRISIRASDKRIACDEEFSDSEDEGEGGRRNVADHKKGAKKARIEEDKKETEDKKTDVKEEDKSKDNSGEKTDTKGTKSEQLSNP
# UniProt Q9BXW7, sequence (Q9BXW7 whole entry, looked up): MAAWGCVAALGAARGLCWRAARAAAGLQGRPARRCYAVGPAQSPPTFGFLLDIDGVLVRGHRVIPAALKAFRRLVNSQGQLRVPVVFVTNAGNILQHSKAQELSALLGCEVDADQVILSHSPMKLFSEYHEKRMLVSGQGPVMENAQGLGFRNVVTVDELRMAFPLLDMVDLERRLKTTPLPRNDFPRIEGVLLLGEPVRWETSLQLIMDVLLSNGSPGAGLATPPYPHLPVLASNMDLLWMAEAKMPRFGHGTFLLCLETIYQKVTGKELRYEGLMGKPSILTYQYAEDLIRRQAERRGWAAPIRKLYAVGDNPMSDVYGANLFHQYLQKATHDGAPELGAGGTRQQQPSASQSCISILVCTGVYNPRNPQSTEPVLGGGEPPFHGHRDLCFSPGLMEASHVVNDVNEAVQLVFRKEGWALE
# UniProt Q9NVX0, sequence (Q9NVX0 whole entry, looked up): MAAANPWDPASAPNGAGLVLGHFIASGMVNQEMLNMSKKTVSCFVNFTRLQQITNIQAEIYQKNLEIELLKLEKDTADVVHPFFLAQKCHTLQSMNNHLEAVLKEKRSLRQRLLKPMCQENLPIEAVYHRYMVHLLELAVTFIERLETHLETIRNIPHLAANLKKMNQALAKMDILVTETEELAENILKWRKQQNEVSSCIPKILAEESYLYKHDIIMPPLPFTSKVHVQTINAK
# UniProt P55795, sequence (P55795 whole entry, looked up): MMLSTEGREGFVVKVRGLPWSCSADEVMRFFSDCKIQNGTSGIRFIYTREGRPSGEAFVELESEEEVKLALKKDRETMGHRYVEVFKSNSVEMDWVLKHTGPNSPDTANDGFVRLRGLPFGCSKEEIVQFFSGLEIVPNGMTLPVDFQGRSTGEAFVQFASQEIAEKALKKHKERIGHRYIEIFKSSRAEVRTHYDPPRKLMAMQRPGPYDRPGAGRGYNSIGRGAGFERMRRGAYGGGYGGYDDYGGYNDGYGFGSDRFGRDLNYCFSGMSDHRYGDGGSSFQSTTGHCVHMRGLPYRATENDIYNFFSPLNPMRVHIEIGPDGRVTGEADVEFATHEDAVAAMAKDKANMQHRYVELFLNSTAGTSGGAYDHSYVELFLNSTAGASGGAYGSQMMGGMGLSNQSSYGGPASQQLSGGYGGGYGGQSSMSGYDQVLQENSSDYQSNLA
# UniProt P12081, sequence (P12081 whole entry, looked up): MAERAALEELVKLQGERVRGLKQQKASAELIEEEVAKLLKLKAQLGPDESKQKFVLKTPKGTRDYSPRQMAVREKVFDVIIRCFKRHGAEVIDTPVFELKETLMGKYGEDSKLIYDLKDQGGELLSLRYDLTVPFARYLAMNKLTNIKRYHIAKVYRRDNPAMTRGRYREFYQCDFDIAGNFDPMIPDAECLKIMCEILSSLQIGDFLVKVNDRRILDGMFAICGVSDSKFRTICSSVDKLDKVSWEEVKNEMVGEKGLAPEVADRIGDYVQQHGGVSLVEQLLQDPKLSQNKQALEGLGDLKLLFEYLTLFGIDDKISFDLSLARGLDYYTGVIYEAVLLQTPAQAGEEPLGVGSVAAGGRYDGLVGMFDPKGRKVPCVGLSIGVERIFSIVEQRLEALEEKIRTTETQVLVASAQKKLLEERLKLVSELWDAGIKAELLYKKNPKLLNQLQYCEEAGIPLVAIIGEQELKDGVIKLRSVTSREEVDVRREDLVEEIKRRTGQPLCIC
# UniProt P36969, sequence (P36969 whole entry, looked up): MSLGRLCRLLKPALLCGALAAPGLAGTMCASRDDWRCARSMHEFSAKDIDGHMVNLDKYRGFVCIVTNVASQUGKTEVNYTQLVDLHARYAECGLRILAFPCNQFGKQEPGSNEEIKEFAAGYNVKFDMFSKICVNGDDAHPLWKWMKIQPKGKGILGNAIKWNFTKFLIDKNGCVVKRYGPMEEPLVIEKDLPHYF
# UniProt Q0VDF9, sequence (Q0VDF9 whole entry, looked up): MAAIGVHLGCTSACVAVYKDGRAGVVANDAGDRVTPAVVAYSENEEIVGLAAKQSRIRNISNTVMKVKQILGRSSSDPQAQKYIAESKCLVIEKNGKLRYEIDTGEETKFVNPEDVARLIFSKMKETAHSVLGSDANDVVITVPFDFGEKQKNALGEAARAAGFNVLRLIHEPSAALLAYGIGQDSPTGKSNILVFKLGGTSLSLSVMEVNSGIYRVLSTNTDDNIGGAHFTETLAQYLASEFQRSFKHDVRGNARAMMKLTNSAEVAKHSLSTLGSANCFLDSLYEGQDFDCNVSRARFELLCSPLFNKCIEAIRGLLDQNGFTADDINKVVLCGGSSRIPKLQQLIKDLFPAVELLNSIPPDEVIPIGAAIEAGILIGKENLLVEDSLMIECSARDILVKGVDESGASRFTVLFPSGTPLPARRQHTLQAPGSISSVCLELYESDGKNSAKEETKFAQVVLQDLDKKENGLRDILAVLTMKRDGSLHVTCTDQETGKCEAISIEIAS
# UniProt Q14103, sequence (Q14103 whole entry, looked up): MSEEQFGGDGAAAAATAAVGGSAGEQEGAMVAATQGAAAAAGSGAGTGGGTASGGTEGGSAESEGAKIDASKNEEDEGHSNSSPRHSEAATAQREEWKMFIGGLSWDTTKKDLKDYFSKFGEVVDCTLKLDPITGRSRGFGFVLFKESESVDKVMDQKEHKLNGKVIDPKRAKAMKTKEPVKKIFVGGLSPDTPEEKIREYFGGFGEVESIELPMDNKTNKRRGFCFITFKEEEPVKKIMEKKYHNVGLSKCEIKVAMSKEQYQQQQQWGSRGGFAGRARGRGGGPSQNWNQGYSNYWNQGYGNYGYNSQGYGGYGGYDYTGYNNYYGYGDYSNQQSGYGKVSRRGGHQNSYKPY
Target,log2 fold change [1],log2 fold change [2],log2 fold change [3],log2 fold change [4],log2 fold change [5],log2 fold change [6],log2 fold change [7],log2 fold change [8],log2 fold change [9],log2 fold change [10],log2 fold change [11],log2 fold change [12],log2 fold change [13],log2 fold change [14],log2 fold change [15],log2 fold change [16],log2 fold change [17],log2 fold change [18],log2 fold change [19],log2 fold change [20]
GTF2H4 (UniProt Q92759),0.005,-0.069,0.018,0.085,-0.01,0.025,-0.015,0.016,0.02,-0.022,-0.026,0.027,-0.025,0.061,-0.01,-0.14,0.031,0,-0.039,0.038
HSPA14 (UniProt Q0VDF9),0.001,-0.081,0.01,0.012,-0.011,-0.004,0.153,0.028,0,0.02,-0.016,0.023,-0.02,-0.038,0.007,-0.039,0.018,0.003,-0.026,0.037
HAUS2 (UniProt Q9NVX0),0.069,-0.079,0.041,-0.171,-0.047,0.088,0.043,-0.037,0.014,-0.049,-0.033,-0.187,-0.055,0.167,0.049,-0.159,0.067,-0.047,0.005,-0.017
HDHD5 (UniProt Q9BXW7),-0.097,-0.078,0.041,-0.069,0.034,0.026,0.024,0.031,0.012,-0.063,0.011,0.012,-0.017,-0.147,0.058,-0.005,0.059,0.131,0.033,0.116
GSTM4 (UniProt Q03013),0.006,-0.012,0.029,0.006,0.077,-0.117,0.095,0.03,0.002,0.075,-0.091,0.073,-0.006,-0.118,-0.034,0.011,-0.12,0.076,0.029,0.051
HMGB2 (UniProt P26583),0.134,0.027,0.023,0.003,0.016,-0.006,-0.081,-0.044,-0.022,-0.028,0.006,0.021,0.052,0.266 (active),-0.01,-0.16,-0.022,-0.088,0.14,-0.244 (active)
HDAC2 (UniProt Q92769),-0.01,-0.012,-0.007,0.006,0.003,-0.006,0.007,0.002,0,0.013,-0.006,0.002,0.057,-0.047,-0.028,0.018,0.014,-0.05,-0.021,0.028
INTS10 (UniProt Q9NVR2),-0.009,-0.143,-0.033,0.016,-0.045,-0.017,0.043,-0.093,-0.097,0.049,0.097,-0.093,-0.04,0.027,-0.09,-0.168,0.011,0.026,-0.052,0
HARS (UniProt P12081),0,0.001,-0.02,-0.02,-0.054,-0.03,0.254 (active),0.003,0.015,0.007,0.008,0.01,-0.009,0.028,0.014,-0.052,0.006,0.003,0.015,-0.01
HMBOX1 isoform 5 (UniProt Q6NT76),-0.078,-0.003,-0.005,0.012,0.066,-0.037,-0.016,-0.156,0.02,-0.091,0.254 (active),-0.097,0.023,0,0.021,0.052,0.035,-0.013,0.112,0.129
HNRNPD isoform 3 (UniProt Q14103),0.017,0.008,0.004,0.117,0.146,0.036,0.016,0.024,0.001,0.113,-0.062,0.126,-0.07,-0.08,0.043,0.094,-0.078,0.045,0.166,0.033
IMPDH2 (UniProt P12268),0.026,-0.226 (active),0.013,0.03,0.017,0.021,-0.501 (active),0.029,-0.015,-0.023,0.027,0.043,-0.007,-0.011,-0.012,-0.04,-0.017,0.029,0.041,0.012
IRF2BP1 (UniProt Q8IU81),-0.029,-0.047,0.095,0.045,0.091,0.025,0.117,0.042,0.038,-0.003,-0.01,0.008,-0.052,-0.004,-0.086,0.004,0,0.105,-0.1,0.043
HNRNPH2 (UniProt P55795),-0.003,-0.209,0.02,0.019,-0.043,0.037,-0.032,-0.004,-0.007,-0.047,0.025,-0.004,-0.097,-0.048,-0.024,0.068,-0.032,0.062,0.018,0.008
HK2 (UniProt P52789),0.006,-0.17,0.024,0.017,-0.006,0,0.165,0.023,-0.031,-0.016,-0.003,-0.017,-0.069,0.043,0.007,-0.056,0.007,0.05,-0.076,0.004
GPX4 (UniProt P36969),0.031,-0.099,-0.006,0.048,-0.051,0.004,-0.023,0.041,0,0.016,-0.037,-0.03,-0.01,0.041,-0.008,-0.065,0,-0.001,-0.033,-0.051
